# Experimental data from PubChem BioAssay (NCI).
# This is part of a sample that, as a whole, favours compounds with a hit. Of some 83,000 tested, about 20% had one in any assay.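 Each cell line was grown in a 96-well plate and treated with one concentration of compound for 48 hours. Values below 10 were considered active.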 A number with no mark means an inactive call. The source made the active and inactive calls.
# Test system: MDA-MB-468 breast
# Assay: NCI-60 one-dose screen, 48 h (100 = growth as untreated, 0 = no growth, -100 = all killed)
# Conditions: 10 µM unless noted
row,SMILES,growth
1,Cc1cc(C)c(S(=O)(=O)N2CCN(c3cc4c(cc3F)c(=O)c(C(=O)O)cn4C3CC3)CC2)c(C)c1,65.1%
2,COc1ccc(-c2nc(-c3nc4ccc(F)cc4[nH]3)cc3c2[nH]c2ccccc23)cc1,40%
3,C/C(=N\Nc1cccc(Cl)n1)c1ccccn1,-31.3% (active)
